Reference: ChEMBL document CHEMBL3988442, “University of Dundee, Small-Polar-MMV Screening Library” (2021)

Experiments:
[1] = target: T1, Aspartate--tRNA(Asp/Asn) ligase (Mycobacterium tuberculosis (strain ATCC 25618 / H37Rv)) (UniProt P9WFW3); experiment: Assay for Asp RNA synthetase-1 from Mycobacterium tuberculosis; format: functional; design: scale not given: direction of the effect not stated beside the values; details: 30 µM; further: in the data most compounds retested in dose-response had high values
T1 sequence (whole entry): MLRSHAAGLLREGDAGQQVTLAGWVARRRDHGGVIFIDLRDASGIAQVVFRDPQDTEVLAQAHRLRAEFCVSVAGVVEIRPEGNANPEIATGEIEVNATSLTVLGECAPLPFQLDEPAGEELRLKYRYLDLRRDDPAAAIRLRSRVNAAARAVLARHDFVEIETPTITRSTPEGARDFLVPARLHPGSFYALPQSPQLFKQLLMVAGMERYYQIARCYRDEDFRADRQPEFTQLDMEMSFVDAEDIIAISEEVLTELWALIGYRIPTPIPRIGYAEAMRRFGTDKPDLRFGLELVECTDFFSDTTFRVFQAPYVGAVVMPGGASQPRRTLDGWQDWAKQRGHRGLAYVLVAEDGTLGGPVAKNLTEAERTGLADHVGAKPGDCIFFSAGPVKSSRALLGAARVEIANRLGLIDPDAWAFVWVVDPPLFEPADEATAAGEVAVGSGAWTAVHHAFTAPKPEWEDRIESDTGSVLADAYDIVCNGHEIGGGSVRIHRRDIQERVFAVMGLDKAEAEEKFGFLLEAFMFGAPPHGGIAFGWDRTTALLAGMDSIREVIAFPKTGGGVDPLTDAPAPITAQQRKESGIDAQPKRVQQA

[2] = target: Shiga toxin 2 (Escherichia coli O157:H7) (UniProt P09385+P09386); experiment: E. coli 0.157:H7 Shiga Toxin SOP - stx2 screening assay; format: functional; design: scale not given: direction of the effect not stated beside the values; details: 30 µM

Structure (SMILES): COc1cccc(CN2CCCC2c2c(C)nn(C)c2C)c1 (centres undefined)
- Percent Effect [1]: 2.17%
- Percent Effect [2]: -4.12%

Structure (SMILES): CC(C)c1nc(N2CC(N3CCCCC3C)C2)c2cnn(C)c2n1 (centres undefined)
- Percent Effect [1]: -2.71%
- Percent Effect [2]: -37.8%

Structure (SMILES): CCCC(Nc1c(C#N)c(=O)n(C)c(=O)n1C)c1ccc(F)cc1F (centres undefined)
- Percent Effect [1]: -3.88%
- Percent Effect [2]: 4.48%

Structure (SMILES): COCC1CN(Cc2cc(C)on2)Cc2cn(C)nc21 (centres undefined)
- Percent Effect [1]: 1.83%
- Percent Effect [2]: -2.41%

Structure (SMILES): Cn1cc(CN2CCCN(C(=O)c3cn4ccccc4n3)CC2)cn1
- Percent Effect [1]: 1.48%
- Percent Effect [2]: -25.9%

Structure (SMILES): CCC1(CC)Cc2ccccc2-c2nc(CN(C)C)nc(O)c21
- Percent Effect [1]: 8.36%
- Percent Effect [2]: -1.34%

Structure (SMILES): O=C1CCCCN1c1cccc(CNC2CCCC2)c1
- Percent Effect [1]: -0.259%
- Percent Effect [2]: 18%

Structure (SMILES): O=C(NCC(O)c1ccc(F)c(F)c1)c1cccnc1OCC(F)(F)F (centres undefined)
- Percent Effect [1]: -1.66%
- Percent Effect [2]: -9.04%

Structure (SMILES): NC(=O)CN1CCCN(C(=O)c2ccn(-c3ccccc3)n2)CC1
- Percent Effect [1]: -2.4%
- Percent Effect [2]: 6%

Structure (SMILES): CN(C)C(=O)N1Cc2nnn(C)c2C(COCC2CC2)C1 (centres undefined)
- Percent Effect [1]: 3.51%
- Percent Effect [2]: -35.2%

Structure (SMILES): Cn1cc(C(=O)CC2CCCN2C(=O)c2cncc3ccccc23)cn1 (centres undefined)
- Percent Effect [1]: -4.82%
- Percent Effect [2]: -3.94%

Structure (SMILES): COCCc1noc(CN2CCN(CC(O)c3ccccc3)CC2)n1 (centres undefined)
- Percent Effect [1]: -1.47%
- Percent Effect [2]: 4.32%

Structure (SMILES): Cc1ccccc1CNC(=O)CN1CCN(Cc2nccn2C)CC1
- Percent Effect [1]: 8.88%
- Percent Effect [2]: 6.67%

Structure (SMILES): CSc1ncc(C(=O)N2C[C@H]3CC[C@@H]2CN(Cc2ccccc2)C3)cn1
- Percent Effect [1]: 1.12%
- Percent Effect [2]: -17.1%

Structure (SMILES): O=c1nc(CNc2ccccc2)[nH]n1Cc1ccccc1
- Percent Effect [1]: 3.89%
- Percent Effect [2]: 2.45%

Structure (SMILES): CN(Cc1ccc(OC(F)F)cc1)C(=O)CS(=O)(=O)c1ccc(Cl)cc1
- Percent Effect [1]: 0.524%
- Percent Effect [2]: 15%

Structure (SMILES): Cc1cccnc1NC(=O)CC1(Cn2cnnn2)CCCCC1
- Percent Effect [1]: 7.1%
- Percent Effect [2]: 2.81%

Structure (SMILES): Cc1ccc(S(=O)(=O)N2C[C@H]3C[C@H](NC(=O)c4ccn(C)n4)[C@H]3C2)cc1
- Percent Effect [1]: 1.35%
- Percent Effect [2]: -2.81%

Structure (SMILES): COCCN1CC[C@H](O)[C@@H]1Cc1ccccc1
- Percent Effect [1]: -4.18%
- Percent Effect [2]: -34.6%

Structure (SMILES): COc1c(CNCc2cccc(Cn3ccnc3)c2)c(C)nn1C
- Percent Effect [1]: 7.35%
- Percent Effect [2]: 14.4%

Structure (SMILES): c1ccc(OCCCNCCn2cccn2)cc1
- Percent Effect [1]: -1.5%
- Percent Effect [2]: -44.6%

Structure (SMILES): CCC(=O)N(C)CC(=O)Nc1ccc(Br)cn1
- Percent Effect [1]: -3.04%
- Percent Effect [2]: -18.8%

Structure (SMILES): CCN1CC(C(=O)N2CCC(Oc3ccccc3Cl)CC2)CC1=O (centres undefined)
- Percent Effect [1]: 2.64%
- Percent Effect [2]: -34.4%

Structure (SMILES): CC(O)CN1CCN(C(=O)c2ccc(N(C)C)nc2)CC1 (centres undefined)
- Percent Effect [1]: 1.24%
- Percent Effect [2]: -70%

Structure (SMILES): O=C(CCCOCc1ccccc1)N1CCCC1c1ccccn1 (centres undefined)
- Percent Effect [1]: -1.14%
- Percent Effect [2]: -0.85%

Structure (SMILES): O=C(c1ccc(F)cc1)N1C[C@H]2CCC[C@@]2(COCc2ccccn2)C1
- Percent Effect [1]: 9.3%
- Percent Effect [2]: 3.92%

Structure (SMILES): CO[C@H]1CN(C(=O)c2ccccn2)[C@@H]2CCCO[C@H]12
- Percent Effect [1]: 1.27%
- Percent Effect [2]: 0.669%

Structure (SMILES): COCCOc1ncccc1C(=O)Nc1ccc(-n2cncn2)c(F)c1
- Percent Effect [1]: -3.21%
- Percent Effect [2]: 30.5%

Structure (SMILES): Cc1cc(C)n(CC2CCCN2C(=O)c2c[nH]c3ncccc23)n1 (centres undefined)
- Percent Effect [1]: -1.92%
- Percent Effect [2]: 26.8%

Structure (SMILES): c1cnn(CC2CN(c3ncnc4sccc34)CCO2)c1 (centres undefined)
- Percent Effect [1]: 2.38%
- Percent Effect [2]: -6.78%

Structure (SMILES): Cc1nn(C)c(Cl)c1C1CCCN1C(=O)c1ccc2c(c1)OCO2 (centres undefined)
- Percent Effect [1]: -0.434%
- Percent Effect [2]: 12%

Structure (SMILES): CCc1nc(C2CCCN2C(=O)CCc2ccc3c(c2)OCO3)no1 (centres undefined)
- Percent Effect [1]: 3.41%
- Percent Effect [2]: 6.69%

Structure (SMILES): OC(CN1CCOCC1)CN1CCc2c(ncn2C2CC2)C1 (centres undefined)
- Percent Effect [1]: -8.33%
- Percent Effect [2]: -43.3%

Structure (SMILES): O=C(Nc1nccs1)N(CCO)Cc1ccsc1
- Percent Effect [1]: -2.48%
- Percent Effect [2]: -3.95%

Structure (SMILES): Cc1cc(CN2CCOC(CN(C)C)C2)no1 (centres undefined)
- Percent Effect [1]: 1.81%
- Percent Effect [2]: 26.2%

Structure (SMILES): COc1ccc(CNCc2c(C)nn(C)c2N2CCOCC2)cc1
- Percent Effect [1]: -0.115%
- Percent Effect [2]: 14.4%

Structure (SMILES): CC(Cn1cccn1)NC(=O)NCCc1ccc(Cl)s1 (centres undefined)
- Percent Effect [1]: 4.37%
- Percent Effect [2]: -19.2%

Structure (SMILES): CS(=O)(=O)c1ccc(NC(=O)N2CCc3sccc3C2)cn1
- Percent Effect [1]: 5.08%
- Percent Effect [2]: -38%

Structure (SMILES): CN(Cc1ccco1)C(=O)CN1CCCC(Cn2cncn2)C1 (centres undefined)
- Percent Effect [1]: -1.04%
- Percent Effect [2]: -14.6%

Structure (SMILES): COc1ccccc1C1(C(=O)NCCN2CCOCC2)CCOCC1
- Percent Effect [1]: 10.8%
- Percent Effect [2]: 21.5%

Structure (SMILES): CC(C)c1noc(C(C)N2CCN(CCN3CCCC3=O)CC2)n1 (centres undefined)
- Percent Effect [1]: 1.45%
- Percent Effect [2]: 17.6%

Structure (SMILES): O=c1[nH][nH]cc1-c1ccnc(NCCN2CCCC2)n1
- Percent Effect [1]: 5.51%
- Percent Effect [2]: -68.3%

Structure (SMILES): O=C(c1csc(Br)c1)N1CCCC(n2ccnc2)C1 (centres undefined)
- Percent Effect [1]: -1.27%
- Percent Effect [2]: -53.5%

Structure (SMILES): O=C(N1CCOCC1)[C@@]12CCO[C@@H]1CCN(CC1CCCCC1)C2
- Percent Effect [1]: -2.47%
- Percent Effect [2]: -36.5%

Structure (SMILES): CC(=O)N1CCC(C(=O)NCCN2CCCCC2)CC1
- Percent Effect [1]: -0.501%
- Percent Effect [2]: -3.32%

Structure (SMILES): Cc1ccc(C(=O)N(C)Cc2cscn2)c(=O)[nH]1
- Percent Effect [1]: 0.749%
- Percent Effect [2]: 8.36%

Structure (SMILES): CC(NC(=O)c1cccs1)C(=O)NCc1ccccc1CN1CCCC1 (centres undefined)
- Percent Effect [1]: -4.19%
- Percent Effect [2]: -31.6%
